High-throughput results deposited in PubChem BioAssay by National Center for Advancing Translational Sciences (NCATS).
Rows were chosen to be rich in hits. Some 2.8% of all compounds tested hit in one or more screens of this group.
RGS4 inh = inhibitors of human regulator of G protein signaling 4. P49798. 390,000 tested, 0.039% active. Transcreener GDP fluorescence polarization, RGS4-accelerated GTP hydrolysis. Potency, µM (top dose mostly 114 µM), for inactives: at the highest dose activity change, negative = inhibition, hits mostly inhibitors; active = well fitted inhibition curve with a large enough effect; inconclusive = small, poorly fitted or top-dose-only effect; inactive = no such curve, though single readings can be large or run the other way; also: potency is read from the fitted curve at half-maximal effect; % is scaled to controls: 0 for no effect and ±100 for the full control effect; nearly all actives have a fitted effect of over 75% in size
Target sequence (P49798 whole entry, looked up): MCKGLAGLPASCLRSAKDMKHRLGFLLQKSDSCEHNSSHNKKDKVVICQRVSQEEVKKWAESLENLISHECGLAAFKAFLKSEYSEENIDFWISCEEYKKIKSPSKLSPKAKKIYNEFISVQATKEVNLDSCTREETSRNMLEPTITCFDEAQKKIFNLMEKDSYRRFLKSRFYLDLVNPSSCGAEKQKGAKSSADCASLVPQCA
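MLSMR compounds (23 nl, pin-transferred) preincubated 10 min at room temperature with a 500nM (2x) first reagent, then RGS4 at 900nM (2x) plus Transcreener GDP mix added; fluorescence polarization (620/688 nm) read before and after 90 min at 30 °C.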
PI4K2A inh = PI4K2A (human) kinase inhibition. AID 1346378. activity change, negative = inhibition, % at 76.9 µM. 420,000 tested, 0.13% active. purified PI4K2A, ADP-Glo luminescence, 1 h; hits give low values. Q9BTU6; in the data active = activity change below about -50%; inconclusive = mostly about -30% to -49%;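 also: -100% = wells without enzyme as full effect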
Target sequence (Q9BTU6 whole entry, looked up): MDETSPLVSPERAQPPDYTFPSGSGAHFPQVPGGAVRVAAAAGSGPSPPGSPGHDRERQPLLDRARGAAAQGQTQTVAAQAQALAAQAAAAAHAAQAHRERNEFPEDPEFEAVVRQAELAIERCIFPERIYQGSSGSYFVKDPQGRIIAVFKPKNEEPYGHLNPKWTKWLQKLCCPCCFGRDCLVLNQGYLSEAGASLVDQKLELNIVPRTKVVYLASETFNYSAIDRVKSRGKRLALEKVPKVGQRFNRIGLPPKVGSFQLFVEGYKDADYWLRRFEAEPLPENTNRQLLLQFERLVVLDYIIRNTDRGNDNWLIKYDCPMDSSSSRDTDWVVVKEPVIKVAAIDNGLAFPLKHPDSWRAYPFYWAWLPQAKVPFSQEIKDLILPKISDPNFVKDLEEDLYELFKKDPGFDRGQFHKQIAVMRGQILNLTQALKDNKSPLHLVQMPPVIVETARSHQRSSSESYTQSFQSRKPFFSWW
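ADP-Glo luminescence measured ADP generated by PI4K2A enzyme (4 ug/mL before mixing) with 1.2 mM PI substrate (pre-mix) and 300 microM ATP (pre-mix). Tris pH7.5 buffer with MgCl2, Triton X-100; 1 h reaction at ambient temperature.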
Akt phos inh = Akt phosphorylation inhibition; activity change, % for hits at 50 µM; 360,000 tested, 0.32% active; Neuro2A IGF-stimulated pAkt S473 HTRF, 20 min; hits give low values; in the data active = activity change below about -80%; inconclusive = mostly about -51% to -80%; also: % is scaled to controls: 0 for no effect and ±100 for the full control effect
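Neuro2A cells in DMEM with 0.5% FBS, overnight at 37 deg C, given compound at single 50 µM final, then IGF (6 nM final) for 20 min at 37 deg C. Lysed; phospho-Akt Ser473 by HTRF after 24 h, 665/615 ratio.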
D3 antag = D3 dopamine receptor (human) antagonism | P35462 | D3R cells, DiscoveRx beta-arrestin luminescence, antagonist mode; hits give low values | max response, negative = inhibition, % | 360,000 tested, 2.5% active | AID 652054; in the data active = max response below about -50%; inconclusive = no clear call, values can overlap the other calls; also: % is scaled to controls: 0 for no effect and ±100 for the full control effect
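Cells plated overnight at 1500 cells/well, then exposed to library compounds with dopamine controls for 90 minutes at 37 degrees C. DiscoveRx reagent added for 30–60 minutes at room temperature; luminescence read, quantitative HTS format.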
LDHA inh = LDHA (human) enzyme inhibition; purified LDHA, NADH/diaphorase-resazurin fluorescence; hits give low values; activity change, % (values are at about 110 or 230 µM); 480,000 tested, 0.15% active; AID 1347041; in the data active = activity change below about -30%; inconclusive = mostly about -25% to -30%;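 also: plate controls were DMSO wells for no effect and wells without enzyme for full effect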
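Remaining NADH was detected by diaphorase (0.133 mg/mL) converting 37 µM resazurin to fluorescent resorufin, read at 0 and 20 minutes. The preceding 5-minute room-temperature reaction used 2 nM LDHA, 0.2 mM sodium pyruvate and 0.06 mM NADH at pH 7.4.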
D3 ag = D3 dopamine receptor (human) agonism; AID 652048; 410,000 tested, 0.58% active; max activation, %; D3R DiscoveRx beta-arrestin cells, luminescence, 90 min; in the data active = max activation above about 30%; also: 0% is about no effect
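Agonist mode: compounds and dopamine controls were applied to plated cells for 90 min at 37 degrees C after an overnight attachment at 1500 cells/well. Luminescent read-out followed 30 - 60 minutes at room temperature with DiscoveRx detection reagent.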
Starred values were filed as active, the others as inactive; i = inactive; ? = inconclusive; . = no result shown; [ ] = dose if it differs, or a comment.

SMILES	RGS4 inh	PI4K2A inh	Akt phos inh	D3 antag	LDHA inh	D3 ag
CN(C)C(CNC(=O)CCNC(=O)c1ccc(Br)cc1)c1ccco1 (stereo not drawn)	-12.5%	3.4	i	9.7	-3.4	-3.8
COC(=O)c1ccn(Cc2c(Cl)cccc2Cl)n1	.	.	.	.	5.1	.
CN1CCN(C(=O)C2=C[C@@H](c3csc4ccccc34)C[C@@H](OCc3ccc(CO)cc3)O2)CC1	6.7%	-0.4	i	-72.1*	-2.8	-45.2
COc1ccc(CNC(=O)CC2CCN(C(=O)c3ccc4nc(-c5ccccc5)oc4c3)CC2)cc1	.	.	.	.	-21.2	.
Nc1ncnc2c1ncn2[C@@H]1O[C@H](CCC(=O)NCc2ccccc2)[C@@H](O)[C@H]1O	.	-11.3	i	-93.2*	-3.4	-10.0
O=C(NC1CCCc2ccccc21)C1CC2CCCC(C1)C2=O (stereo not drawn)	.	.	.	.	3.7	.
CCN(CC)CCNC(=O)CCCCn1c(=S)[nH]c2c([nH]c3ccc(OC)cc32)c1=O	-26.5%	-3.1	i	-55.9*	8.9	-75.4
Oc1ccccc1N1CCN(Cc2ncc(-c3ccccc3)o2)CC1	-26.2%	-5.0	i	-57.9*	8.9	-6.0
COc1cc(/C=C/C(=O)c2ccc(O)cc2)cc(Br)c1O	.	.	.	.	13.7	.
CCc1oc(C(=O)O)cc1CN(CC)CC	36.3%	3.3	i	-65.7*	-18.3	-4.7
CN(C)CCN(CC1CCCCC1)C(=O)Nc1ccc(Cl)cc1	.	.	.	.	1.0	.
CC1CCN(CC(O)COCc2ccccc2)CC1 (stereo not drawn)	.	.	.	.	1.9	.
CCCC1C2C(=O)N(c3ccccc3OC)C(=O)C2ON1c1ccccc1 (stereo not drawn)	-28.1%	2.8	-109.8%*	11.3	-2.0	-6.6
S=C(c1ccc(Cl)cc1)N1CCN(Cc2ccccc2)CC1	19.2%	0.3	i	-68.9*	-3.5	-23.7
CCN(CC)CCOc1ccc(/C(=C(\Cl)c2ccccc2)c2ccccc2)cc1	4.2%	1.6	i	-65.1*	-2.9	.
O=C(Nc1ccc2c(c1)CCC2)c1ccc(Br)o1	20.4%[11.4 µM]	-14.2	-113.7%*	0.0	-1.8	-15.3
O=C(NCc1ccnc(OCC(F)(F)F)c1)c1ccco1	.	.	.	.	-0.8	.
O=C(c1ccccc1)N1CCN(Cc2c[nH]c3ccccc23)CC1	35.1%	0.7	i	-85.2*	-0.3	2.5
CCOC(=O)c1nnc(-c2cccs2)nc1Oc1ccc(Cl)cc1	-35.0%	-4.7	i	-66.7*	-0.8	1.3
CCOC(=O)C1CCN(Cc2ccc(F)c(F)c2)CC1	9.9%	6.0	i	?	-9.9	-29.5
COc1ccccc1N1CCN(CC(O)c2ccccc2)CC1 (stereo not drawn)	-17.4%	-2.6	i	-54.9*	-5.9	-21.4
O=C(C1=C[C@H](c2csc3ccccc23)C[C@H](OCc2ccc(CO)cc2)O1)N1CCOCC1	-14.4%	6.1	i	19.9	0.1	2.4
CCCc1cc(=O)oc2cc(OCC(=O)NCCCO)ccc12	.	.	.	.	-5.3	.
O=C(CN1/C(=C(/O)c2ccccc2)C(=O)c2ccccc2S1(=O)=O)c1ccccc1	-14.4%	-2.4	i	-88.2*	0.5	-1.5
Cc1ccc(NC(=O)CCN2CCN(C/C=C/c3ccccc3)CC2)cc1C	4.2%	2.4	i	-6.9	1.7	-8.8
SMILES	RGS4 inh	PI4K2A inh	Akt phos inh	D3 antag	LDHA inh	D3 ag
O=C(Cc1csc(-c2ccccc2)n1)Nc1ccc(C(F)(F)F)cc1	7.6%	-0.4	i	-56.2*	-3.1	-1.2
N#Cc1ccc(Cl)cc1NC(=O)C12CC3CC(CC(Cl)(C3)C1)C2	.	.	.	.	5.6	.
CN1C(=O)CC(N2CCN(C(=O)CN3CCCC3)CC2)C1=O (stereo not drawn)	-6.3%	-1.2	i	5.7	-4.4	1.4
O=C(Nc1nnc(C2CC2)s1)c1cc(-c2ccco2)nc2ccccc12	.	.	.	.	1.0	.
CCC(c1nnnn1-c1ccc(OC)cc1)N1CCN(C/C=C/c2ccccc2)CC1 (stereo not drawn)	.	4.1	i	-56.8*	-1.1	-4.1
CCOC(=O)/C=C(\C)Sc1cc(O)c2ccccc2c1O	?	?	i	-55.3*	16.8	-16.1
Cc1nnsc1S(=O)c1ccc(Cl)c(Cl)c1 (stereo not drawn)	-14.2%	2.0	i	?	-0.4	-17.9
CN1CCN(c2nc3ccccc3nc2C(=O)Nc2ccc(F)c(Cl)c2)CC1	.	.	.	.	-0.8	.
COc1ccc(C(=O)NNC2=Nc3cccc4cccc2c34)cc1	-8.2%	1.5	i	-68.0*	-3.2	-11.7
CCCCNC(=O)c1ccc(Cn2c(=S)[nH]c3c([nH]c4ccc(OC)cc43)c2=O)cc1	-8.6%	-0.7	i	-64.7*	-9.5	-1.1
O=C(Nc1ccc(Cl)c(C(F)(F)F)c1)NC1CC2CCCC(C1)N2Cc1ccccc1 (stereo not drawn)	-4.1%	-0.1	i	-83.6*	1.0	-18.6
CCOc1ccc(-n2nc3ccc(NC(=O)COc4ccc(OC)cc4)cc3n2)cc1	8.0%	-2.3	.	.	-11.6	2.4
Clc1ccccc1Nc1nnc(-c2ccncc2)s1	-4.9%	?	i	-23.7	-4.8	-9.6
CC(=O)N1CCCc2cc(S(=O)(=O)N3CCN(C4CCCCC4)CC3)ccc21	16.6%	0.2	i	-55.7*	-8.6	-3.3
Cc1nnc(Sc2cc(NCCO)c([N+](=O)[O-])c3nonc23)s1	?	-19.4	i	-60.1*	2.4	-16.3
NC(=O)CN1CCC(NC(=O)c2cccc(Cl)c2)CC1	.	.	.	.	0.4	.
O=C(CN1CCN(S(=O)(=O)c2ccc(Br)cc2)CC1)Nc1ccc(F)cc1F	11.3%	7.6	i	-50.9*	-2.3	-1.5
COc1cc(/C=N/N2CCN(Cc3ccc(Cl)cc3)CC2)cc(Br)c1O	-20.2%	-2.5	i	-13.9	5.1	-1.5
COc1ccc(OCC(=O)Nc2ccc3nn(-c4ccc(OC)cc4)nc3c2)cc1	-11.6%	-1.1	.	.	-6.1	62.2*
O=C(CCC(=O)N1CCOc2ccc(Cl)cc21)NCCCN1CCN(c2ccccc2F)CC1	-14.2%	8.0	i	-95.5*	-0.5	3.5
Cc1nc2cc(Oc3nc(NCCN(C)C)nc4ccsc34)ccc2s1	.	1.8	i	-59.1*	-3.9	-14.7
CCn1c(C)c(CS(=O)(=O)c2ccccc2)[nH]c1=O	-47.9%	4.7	i	-71.0*	-9.0	-12.1
O=C(CN1CCCCC1)NNC(=O)c1cccc(Br)c1	-17.0%	-1.5	i	-80.3*	-3.0	-33.9
Cc1ccccc1CNC(=O)Cc1nn(C)c(=O)c2ccccc12	.	.	.	.	-13.8	.
CCOc1cccc2cc(-c3nc(-c4nonc4N)no3)c(=O)oc12	.	.	.	.	9.2	.
